In the library only some 1.4% were active in any assay of this set; here they are far more common.
Bcl-xL primary: Bcl-xL (human) inhibition. Q07817. GST-Bcl-xL / FITC-Bim BH3 peptide fluorescence polarization. inhibition, % at 10.9 µM. 320,000 compounds, 0.7% hits. AID 2129;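 active = inhibition above the mean of all tested compounds plus 3 SD, cutoff set per campaign, cut at about 30% in these data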;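 also: inhibitors lower millipolarization by displacing the labeled peptide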
Target sequence (Q07817 whole entry, looked up): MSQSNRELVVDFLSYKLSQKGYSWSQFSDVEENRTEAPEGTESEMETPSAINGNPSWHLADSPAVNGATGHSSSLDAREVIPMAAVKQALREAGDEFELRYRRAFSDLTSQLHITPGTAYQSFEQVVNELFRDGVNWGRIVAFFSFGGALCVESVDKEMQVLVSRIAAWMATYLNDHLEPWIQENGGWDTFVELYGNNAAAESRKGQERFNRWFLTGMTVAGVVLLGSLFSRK
MCL1 BIM primary: MCL1-BIM-BH3 interaction inhibition (human). Q07820. GST-MCL1 / FITC-Bim-BH3 fluorescence polarization. inhibition, % at 10.9 µM. 320,000 compounds, 0.68% hits. AID 2057;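 active = inhibition above the mean inhibition of all tested compounds plus 3 SD, set per campaign, cut at about 40% in these data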;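 also: higher means more loss of mP so more displacement of Bim peptide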
MEX-5 binding: C. elegans MEX-5 TCR-2 RNA binding activity. Q9XUB2. activity score (negative = inhibition of binding), % at 10 µM. MEX-5/FITC-TCR2 RNA binding, fluorescence polarization; hits give low values. 300,000 compounds, 0.38% hits;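 active = inhibition past about -25% in most replicates, and total fluorescence under double the plate's negative control median, limit read from the data; inconclusive = replicates evenly split on the limit, or fluorescence at least double controls; inactive = too little inhibition in most replicates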
GLD-1 TGE inh: GLD-1-TGE RNA interaction inhibition (C. elegans); AID 2280; 320,000 compounds, 0.44% hits; purified GLD-1 + fluorescein TGE RNA, fluorescence polarization; inhibition, % at 5.96 µM;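 active = percent inhibition above a per-plate cutoff, the plate mean of test compounds plus 3 SD, cut at about 30% in these data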
Target sequence (Q17339 whole entry, looked up): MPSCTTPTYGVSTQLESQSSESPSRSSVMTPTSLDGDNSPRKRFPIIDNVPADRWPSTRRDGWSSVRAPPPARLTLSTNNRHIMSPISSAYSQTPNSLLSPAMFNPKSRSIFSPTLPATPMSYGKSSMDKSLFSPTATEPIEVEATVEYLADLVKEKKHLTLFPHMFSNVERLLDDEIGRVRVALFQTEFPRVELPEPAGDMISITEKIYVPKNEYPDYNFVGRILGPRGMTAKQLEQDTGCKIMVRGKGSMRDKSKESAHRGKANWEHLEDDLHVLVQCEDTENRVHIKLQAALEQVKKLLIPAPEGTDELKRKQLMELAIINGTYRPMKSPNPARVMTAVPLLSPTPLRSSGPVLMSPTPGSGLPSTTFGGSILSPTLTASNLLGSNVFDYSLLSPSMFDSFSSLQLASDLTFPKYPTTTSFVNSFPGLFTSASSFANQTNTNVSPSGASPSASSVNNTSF
eLon inh: E. coli protease La inhibition. purified E. coli Lon protease, fluorescence polarization. inhibition, % at 7.94 µM. 360,000 compounds, 0.42% hits. AID 602123. P0A9M0; in the data active = inhibition above about 13%, passing the limit was not always enough
Large screens that a line does not name were inactive.

CCOC(=O)C1=C(C)NC(=O)/C1=C\N(C)C	Bcl-xL primary 38
Cc1ccc(-c2csc(N3CCN(CCCn4c(-c5ccncc5)nc5ccccc54)CC3)n2)cc1	none
COC(=O)CCC(=O)OC1(C)C(=O)C=C2C=C(C3CC3)N(Cc3ccc4c(c3)OCO4)C=C2C1=O (stereo unspecified)	none
O=C1CS/C(=N\N=C\c2ccco2)N1c1ccccc1	none
COc1ccc(C(C)=O)cc1Cn1c(C)c(C(=O)NCc2ccc(C(C)C)cc2)sc1=O	none (no result: Bcl-xL primary, MCL1 BIM primary, MEX-5 binding, GLD-1 TGE inh)
CCN(CC)C(=O)C1=C(C)N(Cc2ccccc2)C(=O)C(CC(=O)NCc2cccc3ccccc23)C1 (stereo unspecified)	none (no result: Bcl-xL primary, MCL1 BIM primary, MEX-5 binding, GLD-1 TGE inh)
Cc1ccccc1OCc1nnc(SCC(=O)NCc2ccco2)n1C	none
COc1ccc(-c2oc3cc(O)c(OC)c(O)c3c(=O)c2OC)cc1	none
Cn1ncc(Cl)c1C(=O)N/N=C/c1cccc(OC2CSC2)c1	MEX-5 binding -36
COc1cc(F)ccc1-c1cc(C(=O)NCc2cc(C(F)(F)F)cc(C(F)(F)F)c2)[nH]n1	none (no result: Bcl-xL primary, MCL1 BIM primary, MEX-5 binding, GLD-1 TGE inh)
COc1ccc(N2C[C@H](Cc3ccccc3)[C@@H](CC(=O)Nc3ccccc3)C2=O)cc1	none (no result: Bcl-xL primary, MCL1 BIM primary, MEX-5 binding, GLD-1 TGE inh)
N#Cc1c(C#N)c(O)c2ccccc2c1O	Bcl-xL primary 45, MCL1 BIM primary 44
COc1ccc(C(=O)n2cnnc2N)cc1	none
CC(C)CCn1c(N2CCCC2)nc2c1c(=O)n(C)c(=O)n2C	none
CCOC(=O)Cn1c(-c2ccccc2)nc2ccccc2c1=O	none
COC(=O)CCC(=O)OC1(C)C(=O)C2=CN(CCCOC(C)C)C(c3ccc(OC)cc3)=CC2=C(Br)C1=O (stereo unspecified)	Bcl-xL primary 42, MCL1 BIM primary 45, MEX-5 binding inconclusive
NC(=O)[C@@H]1[C@@H]2C(=O)N(c3ccc(F)cc3)C(=O)[C@@H]2[C@H]2C=Cc3ccccc3N21	Bcl-xL primary 34
Cc1ccc(C(=O)/C=C/Nc2cccc(O)c2)cc1	Bcl-xL primary 40, MCL1 BIM primary 40
O=c1cc(CN2CCN(c3ccccc3F)CC2)c2ccccc2o1	none (no result: Bcl-xL primary, MCL1 BIM primary, MEX-5 binding, GLD-1 TGE inh)
CCN1CCc2c(C#N)c(N3CCOCC3)nc(NCc3ccccc3)c2C1	none (no result: Bcl-xL primary, MCL1 BIM primary, GLD-1 TGE inh)
C(=N\NC(=Nc1ccccc1)c1ccccn1)/c1ccccn1	MEX-5 binding -54
CCOc1cc(/C=C/c2cccc[n+]2C)ccc1OCC(=O)Nc1ccc(C)cc1	MEX-5 binding -43
CC1C(=O)N(Cc2cn(Cc3ccco3)nn2)CCS(=O)(=O)N1Cc1ccc(-c2ccc(F)cc2Cl)cc1 (stereo unspecified)	none (no result: Bcl-xL primary, MCL1 BIM primary, MEX-5 binding, GLD-1 TGE inh)
COC(=O)c1[nH]c2ccccc2c1NC(=O)/C=C/c1ccc2c(c1)OCO2	none
CCOCCCNc1nc2nc3ccc(C)cn3c(=O)c2cc1C(=O)NCC1CCCO1 (stereo unspecified)	MEX-5 binding -34
COc1ccc(S(=O)(=O)N2CCCCC2)cc1NC(=O)CCNC(=O)c1ccccc1Cl	Bcl-xL primary 32 (no result: MEX-5 binding)
COc1ccccc1C(=O)Nc1nnc(-c2ccccc2)s1	Bcl-xL primary 47
O=C(NCc1ccco1)c1cccc2c1C(=O)c1ccc(N3CCC(Cc4ccccc4)CC3)cc1S2(=O)=O	GLD-1 TGE inh 91.3 (no result: Bcl-xL primary, MCL1 BIM primary, MEX-5 binding)
CCc1nc2c(OCc3ccc(OC)cc3)cccn2c1N(C)C(=O)c1ccco1	none (no result: Bcl-xL primary, MCL1 BIM primary, MEX-5 binding, GLD-1 TGE inh)
COC/C=C/C1=CC2=CC(=O)C(C)(OC(=O)c3ccco3)C(=O)C2=CO1 (stereo unspecified)	MCL1 BIM primary 60, GLD-1 TGE inh 31 (no result: MEX-5 binding, eLon inh)
CCC12CCCN3CCc4c(n(c5ccccc45)C(O)(C(=O)OC)C1)C32 (stereo unspecified)	Bcl-xL primary 31
COc1cc(/C=C2/N=C(c3ccccc3)OC2=O)c(F)cc1OCc1ccccc1	MEX-5 binding -60
Cc1cccc2cc3c(N)c(C#N)sc3nc12	Bcl-xL primary 35
CC1=NN(C(N)=S)C(=O)C1N=Nc1cccc(C)c1 (stereo unspecified)	none
Clc1ccc(/C=N/NC2=Nc3cccc4cccc2c34)cc1	none
Cc1cc(C)nc(NN2C(=O)C=CC2=O)n1	MEX-5 binding -29
O=C(CC[C@H]1O[C@@H](n2ccc(=O)[nH]c2=O)[C@H](O)[C@@H]1O)N[C@H](Cc1ccccc1)C(=O)NCC1CCCCC1	none (no result: Bcl-xL primary, MCL1 BIM primary, MEX-5 binding, GLD-1 TGE inh)
CC1=NN(C(N)=S)C(=O)C1N=Nc1cccc(C(=O)O)c1 (stereo unspecified)	MEX-5 binding -30.0 (no result: Bcl-xL primary, MCL1 BIM primary, GLD-1 TGE inh)
Cc1n[nH]c(C)c1Sc1ccccc1N=Cc1cc(Cl)cc([N+](=O)[O-])c1O	MEX-5 binding -51
N=c1c(C(=O)NCc2ccc(F)cc2)cc2c(=O)n3ccccc3nc2n1Cc1cccnc1	Bcl-xL primary 41, MEX-5 binding inconclusive
COc1ccc(OCc2nnc(SCC(=O)NCc3ccco3)o2)cc1	none
N=c1c(C(=O)NC2CCCCC2)cc2c(=O)n3ccccc3nc2n1Cc1ccccc1	none
CCc1c(C)sc(NC(=O)OC)c1C(N)=O	none
c1cc(Nc2cccc3nccnc23)c2nccnc2c1	MEX-5 binding -29
Cc1ccn2c(=O)c(NC(=O)c3ccc4c(c3)OCO4)c(C)nc2c1	none (no result: Bcl-xL primary, MCL1 BIM primary, MEX-5 binding, GLD-1 TGE inh)
NC(=Nc1ccc(N)cc1)C(N)=Nc1ccc(N)cc1	MEX-5 binding -30
Cc1[nH][nH]c(=O)c1C(c1cc([N+](=O)[O-])ccc1O)c1c(C)[nH][nH]c1=O	MEX-5 binding -27
O=C(C[n+]1cc(Br)cc2ccccc21)c1ccccc1	Bcl-xL primary 49, MCL1 BIM primary 45
O=C(c1ccco1)[C@@H]1[C@@H]2C(=O)N(c3ccc(F)cc3)C(=O)[C@@H]2[C@H]2C=Cc3ccccc3N21	Bcl-xL primary 33 (no result: MEX-5 binding)
CC1(C)CC(=O)C2=C(C1)OC(N)=C(C#N)C2c1ccc[nH]1 (stereo unspecified)	Bcl-xL primary 33
Cc1ccc(C(c2sc3ncnn3c2O)N2CC(C)CC(C)C2)cc1 (stereo unspecified)	Bcl-xL primary 56
O=C(O)c1ccc(-n2c(-c3cc(-c4ccco4)[nH]n3)n[nH]c2=S)cc1	MEX-5 binding -91.6
Cc1ccccc1Nc1nnc(SCC(=O)NCC2CCCO2)s1 (stereo unspecified)	none (no result: Bcl-xL primary, MCL1 BIM primary, MEX-5 binding)
O=C1C2C3C=CC(C4CC34)C2C(=O)N1/N=C/c1ccc(-c2ccc(Cl)cc2[N+](=O)[O-])o1 (stereo unspecified)	none
CCOc1ccc(S(=O)(=O)Nc2cc(SCC(=O)O)c(O)c3ccccc23)cc1	MEX-5 binding -51 (no result: Bcl-xL primary, MCL1 BIM primary, GLD-1 TGE inh)
Cc1cccc(-n2c(O)c(C=Nc3cccc(O)c3)c3ccccc3c2=O)n1	none
COc1ccc(C2=CC3=CC(=O)C(C)(O)C(=O)C3=CO2)cc1 (stereo unspecified)	MEX-5 binding -38 (no result: eLon inh)
CCC1CCCCN1Cc1c(O)ccc2c(=O)c(-c3ccccc3)coc12 (stereo unspecified)	none
Cc1ccccc1CS(=O)(=O)Cc1ccc(C(=O)NCc2ccccn2)o1	Bcl-xL primary 31

Screening data (PubChem BioAssay)
